Experiments:
Experiment in all cases: DAPPL (digital affinity profiling via proximity ligation, sequencing); 10 mM Tris-HCl pH 7.5, 50 mM NaCl, 1 mM DTT, 4% glycerol, room temperature, 30 min; GST-TFs on glutathione beads, 16-mer random dsDNA library, 0.1% formaldehyde crosslink after washing; high values mean tight binding
FLI1 = molecular target: T1, FLI1 (Homo sapiens, UniProt Q01543 1-452); conditions: protein: recombinant; tags: N-terminal GST; dsDNA, one strand shown
T1 sequence: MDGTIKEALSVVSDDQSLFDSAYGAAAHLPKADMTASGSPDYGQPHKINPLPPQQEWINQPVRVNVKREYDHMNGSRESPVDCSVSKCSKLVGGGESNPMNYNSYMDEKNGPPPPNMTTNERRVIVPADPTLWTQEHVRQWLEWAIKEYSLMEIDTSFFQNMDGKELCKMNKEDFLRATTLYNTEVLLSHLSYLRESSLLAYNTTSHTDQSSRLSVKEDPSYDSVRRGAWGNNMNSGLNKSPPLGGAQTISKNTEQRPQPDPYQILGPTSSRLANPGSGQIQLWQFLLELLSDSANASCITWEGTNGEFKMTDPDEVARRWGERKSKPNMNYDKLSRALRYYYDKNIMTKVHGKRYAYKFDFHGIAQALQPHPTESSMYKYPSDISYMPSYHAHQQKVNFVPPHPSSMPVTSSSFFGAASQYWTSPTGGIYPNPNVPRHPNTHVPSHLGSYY
Procedure, shortened: (§1)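 A tag-only sample was pooled with DNA-barcoded human transcription factors that had been expressed in yeast as GST fusions and captured on glutathione beads. The pools were incubated for 30 min at room temperature with 200 nmole of a random double-stranded 16-mer DNA library in Tris/NaCl/DTT/glycerol buffer, then washed, crosslinked with 0.1% formaldehyde, proximity-ligated (BsaI/T4 ligase, 1 h, 37 °C), PCR-amplified and sequenced on an Illumina NextSeq500. Binding signal is each hexamer's read frequency for a factor divided by its frequency for the tag-only sample.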

ELK1 = molecular target: T2, ELK1 (Homo sapiens, UniProt P19419 1-428); conditions: protein: recombinant; tags: N-terminal GST; dsDNA, one strand shown
T2 sequence: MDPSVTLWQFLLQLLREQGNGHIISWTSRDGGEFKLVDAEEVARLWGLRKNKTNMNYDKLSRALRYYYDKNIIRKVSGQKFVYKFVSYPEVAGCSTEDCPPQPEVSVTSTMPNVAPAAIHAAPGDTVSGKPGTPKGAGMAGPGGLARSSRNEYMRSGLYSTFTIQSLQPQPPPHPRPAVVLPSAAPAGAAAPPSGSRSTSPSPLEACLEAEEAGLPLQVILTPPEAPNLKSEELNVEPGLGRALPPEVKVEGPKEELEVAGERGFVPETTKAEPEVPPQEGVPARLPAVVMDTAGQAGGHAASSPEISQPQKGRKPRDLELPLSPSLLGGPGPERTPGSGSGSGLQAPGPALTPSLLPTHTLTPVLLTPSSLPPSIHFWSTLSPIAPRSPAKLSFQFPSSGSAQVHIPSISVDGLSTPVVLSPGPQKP
Procedure, shortened: as §1

GABPA = molecular target: T3, GABPA (Homo sapiens, UniProt Q06546 1-454); conditions: protein: recombinant; tags: N-terminal GST; dsDNA, one strand shown
T3 sequence: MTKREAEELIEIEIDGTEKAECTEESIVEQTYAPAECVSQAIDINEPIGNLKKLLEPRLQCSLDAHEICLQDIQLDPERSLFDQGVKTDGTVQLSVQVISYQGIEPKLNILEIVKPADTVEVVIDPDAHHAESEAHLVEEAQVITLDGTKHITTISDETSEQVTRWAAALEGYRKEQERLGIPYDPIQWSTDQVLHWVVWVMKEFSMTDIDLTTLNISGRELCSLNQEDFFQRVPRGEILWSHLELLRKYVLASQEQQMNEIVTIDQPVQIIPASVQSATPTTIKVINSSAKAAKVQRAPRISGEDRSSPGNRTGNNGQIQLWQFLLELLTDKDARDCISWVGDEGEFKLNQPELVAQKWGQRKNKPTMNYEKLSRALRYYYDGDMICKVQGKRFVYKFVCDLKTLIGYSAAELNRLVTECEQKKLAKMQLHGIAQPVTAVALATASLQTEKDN
Procedure, shortened: as §1

ERG = molecular target: T4, ERG (Homo sapiens, UniProt P11308 1-479); conditions: protein: recombinant; tags: N-terminal GST; dsDNA, one strand shown
T4 sequence: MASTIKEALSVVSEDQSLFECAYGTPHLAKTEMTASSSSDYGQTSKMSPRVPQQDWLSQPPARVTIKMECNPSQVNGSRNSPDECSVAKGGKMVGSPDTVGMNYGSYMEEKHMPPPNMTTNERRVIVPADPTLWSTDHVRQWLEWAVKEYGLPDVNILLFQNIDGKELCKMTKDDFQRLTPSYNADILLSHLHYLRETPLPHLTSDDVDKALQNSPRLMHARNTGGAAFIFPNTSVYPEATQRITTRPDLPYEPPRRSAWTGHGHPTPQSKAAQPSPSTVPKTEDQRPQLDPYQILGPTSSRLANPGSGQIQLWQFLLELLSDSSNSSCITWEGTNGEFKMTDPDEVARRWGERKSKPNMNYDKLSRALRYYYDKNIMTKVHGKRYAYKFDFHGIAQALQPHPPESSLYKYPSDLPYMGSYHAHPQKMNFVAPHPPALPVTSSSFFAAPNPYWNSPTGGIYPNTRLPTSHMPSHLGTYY
Procedure, shortened: as §1

ELF1 = ELF1 (Homo sapiens, UniProt P32519 1-619); conditions: protein: recombinant; tags: N-terminal GST; dsDNA, one strand shown
Procedure, shortened: as §1

EHF = molecular target: T5, EHF (Homo sapiens, UniProt Q9NZC4 1-300); conditions: protein: recombinant; tags: N-terminal GST; dsDNA, one strand shown
T5 sequence: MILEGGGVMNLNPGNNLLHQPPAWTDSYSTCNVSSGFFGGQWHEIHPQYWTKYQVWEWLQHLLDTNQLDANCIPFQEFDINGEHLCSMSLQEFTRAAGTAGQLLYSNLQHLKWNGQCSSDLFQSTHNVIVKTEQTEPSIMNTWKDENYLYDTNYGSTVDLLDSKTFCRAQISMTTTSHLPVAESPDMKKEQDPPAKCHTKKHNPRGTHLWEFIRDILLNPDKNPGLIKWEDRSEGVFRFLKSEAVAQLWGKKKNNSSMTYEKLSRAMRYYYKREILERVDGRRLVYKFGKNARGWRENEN
Procedure, shortened: as §1

SPI1 = SPI1 (Homo sapiens, UniProt P17947 1-270); conditions: protein: recombinant; tags: N-terminal GST; dsDNA, one strand shown
Procedure, shortened: as §1

SPIB = SPIB (Homo sapiens, UniProt Q01892 1-262); conditions: protein: recombinant; tags: N-terminal GST; dsDNA, one strand shown
Procedure, shortened: as §1

FEV = molecular target: T6, FEV (Homo sapiens, UniProt Q99581 1-238); conditions: protein: recombinant; tags: N-terminal GST; dsDNA, one strand shown
T6 sequence: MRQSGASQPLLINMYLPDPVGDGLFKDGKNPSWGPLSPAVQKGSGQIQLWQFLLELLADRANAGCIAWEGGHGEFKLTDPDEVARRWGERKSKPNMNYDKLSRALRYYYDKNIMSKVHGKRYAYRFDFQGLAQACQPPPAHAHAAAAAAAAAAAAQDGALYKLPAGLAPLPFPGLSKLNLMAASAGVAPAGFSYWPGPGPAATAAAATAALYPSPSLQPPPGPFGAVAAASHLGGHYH
Procedure, shortened: as §1

ETV5 = ETV5 (Homo sapiens, UniProt P41161 1-510); conditions: protein: recombinant; tags: N-terminal GST; dsDNA, one strand shown
Procedure, shortened: as §1

HSF1 = HSF1 (Homo sapiens, UniProt Q00613 1-529); conditions: protein: recombinant; tags: N-terminal GST; chain copies: 3; dsDNA, one strand shown
Procedure, shortened: as §1

SPIC = molecular target: T7, SPIC (Homo sapiens, UniProt Q8N5J4 1-248); conditions: protein: recombinant; tags: N-terminal GST; dsDNA, one strand shown
T7 sequence: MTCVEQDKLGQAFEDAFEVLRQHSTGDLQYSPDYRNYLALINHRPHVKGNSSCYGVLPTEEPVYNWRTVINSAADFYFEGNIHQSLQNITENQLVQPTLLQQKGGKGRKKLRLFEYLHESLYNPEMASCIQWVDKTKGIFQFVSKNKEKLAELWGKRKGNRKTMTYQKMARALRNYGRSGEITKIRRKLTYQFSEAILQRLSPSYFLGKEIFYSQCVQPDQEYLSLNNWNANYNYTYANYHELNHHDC
Procedure, shortened: as §1

ELF4 = ELF4 (Homo sapiens, UniProt Q99607 1-663); conditions: protein: recombinant; tags: N-terminal GST; dsDNA, one strand shown
Procedure, shortened: as §1

ELK4 = molecular target: T8, ELK4 (Homo sapiens, UniProt P28324-2 1-405); conditions: protein: recombinant; tags: N-terminal GST; dsDNA, one strand shown
T8 sequence: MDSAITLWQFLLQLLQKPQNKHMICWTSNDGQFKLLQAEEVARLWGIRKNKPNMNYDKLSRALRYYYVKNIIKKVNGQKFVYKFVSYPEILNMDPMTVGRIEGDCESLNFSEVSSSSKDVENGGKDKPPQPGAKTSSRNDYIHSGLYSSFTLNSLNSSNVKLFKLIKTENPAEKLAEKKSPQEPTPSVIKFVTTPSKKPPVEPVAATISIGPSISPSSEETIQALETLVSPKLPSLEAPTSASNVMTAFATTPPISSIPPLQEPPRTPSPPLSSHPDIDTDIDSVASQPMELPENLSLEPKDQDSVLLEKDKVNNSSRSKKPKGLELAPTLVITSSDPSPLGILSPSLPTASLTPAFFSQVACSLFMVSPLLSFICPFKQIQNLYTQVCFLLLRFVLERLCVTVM
Procedure, shortened: as §1

ETV2 = molecular target: T9, ETV2 (Homo sapiens, UniProt O00321 1-342); conditions: protein: recombinant; tags: N-terminal GST; dsDNA, one strand shown
T9 sequence: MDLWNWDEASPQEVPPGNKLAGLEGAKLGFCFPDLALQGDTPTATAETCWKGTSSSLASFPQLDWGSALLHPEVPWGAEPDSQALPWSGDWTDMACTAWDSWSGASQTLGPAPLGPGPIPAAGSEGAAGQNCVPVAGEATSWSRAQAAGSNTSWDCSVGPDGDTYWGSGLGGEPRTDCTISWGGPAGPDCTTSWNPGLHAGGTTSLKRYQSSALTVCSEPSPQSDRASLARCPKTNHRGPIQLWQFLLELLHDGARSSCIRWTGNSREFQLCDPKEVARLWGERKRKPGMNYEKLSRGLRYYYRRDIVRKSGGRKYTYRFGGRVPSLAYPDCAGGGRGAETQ
Procedure, shortened: as §1

ELF3 = molecular target: T10, ELF3 (Homo sapiens, UniProt P78545 1-371); conditions: protein: recombinant; tags: N-terminal GST; dsDNA, one strand shown
T10 sequence: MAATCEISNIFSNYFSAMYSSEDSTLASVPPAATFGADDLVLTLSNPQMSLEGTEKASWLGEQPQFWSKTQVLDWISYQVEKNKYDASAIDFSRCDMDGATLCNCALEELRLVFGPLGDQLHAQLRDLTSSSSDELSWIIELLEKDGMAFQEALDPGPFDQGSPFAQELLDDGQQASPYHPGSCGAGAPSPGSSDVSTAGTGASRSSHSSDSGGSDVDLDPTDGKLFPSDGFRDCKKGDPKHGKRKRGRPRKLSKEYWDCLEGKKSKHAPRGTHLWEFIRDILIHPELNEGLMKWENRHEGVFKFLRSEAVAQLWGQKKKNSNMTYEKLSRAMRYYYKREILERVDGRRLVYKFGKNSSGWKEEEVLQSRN
Procedure, shortened: as §1

CRX = CRX (Homo sapiens, UniProt O43186 1-299); conditions: protein: recombinant; tags: N-terminal GST; dsDNA, one strand shown
Procedure, shortened: as §1

ETV1 = ETV1 (Homo sapiens, UniProt P50549 1-477); conditions: protein: recombinant; tags: N-terminal GST; dsDNA, one strand shown
Procedure, shortened: as §1

ELF1, sequence (P32519 whole entry): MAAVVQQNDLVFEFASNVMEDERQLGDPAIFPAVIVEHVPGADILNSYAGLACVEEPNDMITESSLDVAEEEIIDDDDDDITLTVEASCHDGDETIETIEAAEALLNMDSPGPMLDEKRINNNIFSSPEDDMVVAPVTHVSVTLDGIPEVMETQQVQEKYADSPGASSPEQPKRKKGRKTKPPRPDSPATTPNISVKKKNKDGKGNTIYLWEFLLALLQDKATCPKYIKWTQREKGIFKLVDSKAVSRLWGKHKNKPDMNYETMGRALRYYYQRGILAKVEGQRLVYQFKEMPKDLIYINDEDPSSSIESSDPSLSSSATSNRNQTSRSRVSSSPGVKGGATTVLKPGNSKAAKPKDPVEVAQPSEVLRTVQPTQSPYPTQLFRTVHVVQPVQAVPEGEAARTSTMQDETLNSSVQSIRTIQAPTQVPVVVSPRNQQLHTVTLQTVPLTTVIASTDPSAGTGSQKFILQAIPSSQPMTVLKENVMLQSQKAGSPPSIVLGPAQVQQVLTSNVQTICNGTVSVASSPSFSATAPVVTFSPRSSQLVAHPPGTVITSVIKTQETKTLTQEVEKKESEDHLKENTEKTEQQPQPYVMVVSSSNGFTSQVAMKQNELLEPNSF
ETV5, sequence (P41161 whole entry): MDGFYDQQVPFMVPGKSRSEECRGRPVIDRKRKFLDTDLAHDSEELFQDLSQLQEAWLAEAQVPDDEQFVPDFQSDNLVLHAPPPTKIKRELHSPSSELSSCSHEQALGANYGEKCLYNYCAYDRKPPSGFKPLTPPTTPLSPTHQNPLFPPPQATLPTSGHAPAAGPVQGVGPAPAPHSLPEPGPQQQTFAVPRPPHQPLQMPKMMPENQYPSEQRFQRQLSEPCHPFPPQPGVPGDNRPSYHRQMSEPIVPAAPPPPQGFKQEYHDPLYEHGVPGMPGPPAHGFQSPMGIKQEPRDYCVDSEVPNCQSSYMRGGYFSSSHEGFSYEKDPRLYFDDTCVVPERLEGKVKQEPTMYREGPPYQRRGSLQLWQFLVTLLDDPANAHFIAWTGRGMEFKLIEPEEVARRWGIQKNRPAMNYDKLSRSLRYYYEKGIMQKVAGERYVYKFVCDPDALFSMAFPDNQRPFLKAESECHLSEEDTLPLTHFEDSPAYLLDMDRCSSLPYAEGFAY
SPIB, sequence (Q01892 whole entry): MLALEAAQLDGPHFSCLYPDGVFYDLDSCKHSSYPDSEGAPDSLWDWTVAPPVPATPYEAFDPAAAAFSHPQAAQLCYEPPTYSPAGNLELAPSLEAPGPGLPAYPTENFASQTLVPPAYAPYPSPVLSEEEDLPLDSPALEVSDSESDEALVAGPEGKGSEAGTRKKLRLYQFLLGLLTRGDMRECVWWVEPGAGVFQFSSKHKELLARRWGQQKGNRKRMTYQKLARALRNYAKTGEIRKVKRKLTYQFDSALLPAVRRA
ELF4, sequence (Q99607 whole entry): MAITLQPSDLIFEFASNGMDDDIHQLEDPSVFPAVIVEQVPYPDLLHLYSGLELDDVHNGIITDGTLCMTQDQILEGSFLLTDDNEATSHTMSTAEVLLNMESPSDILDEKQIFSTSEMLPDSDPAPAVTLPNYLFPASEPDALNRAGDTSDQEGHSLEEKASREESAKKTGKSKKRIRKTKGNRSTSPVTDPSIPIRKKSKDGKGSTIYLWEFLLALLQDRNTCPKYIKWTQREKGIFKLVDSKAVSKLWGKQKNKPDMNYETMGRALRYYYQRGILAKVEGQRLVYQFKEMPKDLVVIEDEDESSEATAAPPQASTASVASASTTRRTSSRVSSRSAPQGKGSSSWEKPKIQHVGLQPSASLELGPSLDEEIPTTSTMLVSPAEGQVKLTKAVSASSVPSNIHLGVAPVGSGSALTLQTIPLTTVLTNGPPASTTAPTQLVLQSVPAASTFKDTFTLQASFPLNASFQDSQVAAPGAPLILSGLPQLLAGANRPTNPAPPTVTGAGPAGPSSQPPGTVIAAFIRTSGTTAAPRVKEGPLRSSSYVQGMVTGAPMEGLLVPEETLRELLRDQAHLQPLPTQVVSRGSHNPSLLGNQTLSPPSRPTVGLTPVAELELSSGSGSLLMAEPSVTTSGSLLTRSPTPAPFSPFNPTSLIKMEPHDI
HSF1, sequence (Q00613 whole entry): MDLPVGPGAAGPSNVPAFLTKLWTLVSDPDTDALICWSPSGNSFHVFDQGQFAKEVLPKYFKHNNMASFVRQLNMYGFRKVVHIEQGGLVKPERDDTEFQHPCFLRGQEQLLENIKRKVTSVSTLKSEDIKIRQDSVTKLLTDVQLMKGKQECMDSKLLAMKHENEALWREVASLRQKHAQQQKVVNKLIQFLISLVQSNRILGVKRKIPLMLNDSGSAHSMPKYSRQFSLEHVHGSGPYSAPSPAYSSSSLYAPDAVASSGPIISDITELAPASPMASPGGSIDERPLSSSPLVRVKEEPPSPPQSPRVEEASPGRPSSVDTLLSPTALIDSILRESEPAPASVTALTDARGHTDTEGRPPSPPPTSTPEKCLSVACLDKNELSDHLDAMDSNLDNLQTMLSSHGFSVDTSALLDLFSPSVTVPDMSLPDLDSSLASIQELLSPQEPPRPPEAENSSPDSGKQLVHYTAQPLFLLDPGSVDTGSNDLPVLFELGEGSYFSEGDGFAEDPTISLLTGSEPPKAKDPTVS
ETV1, sequence (P50549 whole entry): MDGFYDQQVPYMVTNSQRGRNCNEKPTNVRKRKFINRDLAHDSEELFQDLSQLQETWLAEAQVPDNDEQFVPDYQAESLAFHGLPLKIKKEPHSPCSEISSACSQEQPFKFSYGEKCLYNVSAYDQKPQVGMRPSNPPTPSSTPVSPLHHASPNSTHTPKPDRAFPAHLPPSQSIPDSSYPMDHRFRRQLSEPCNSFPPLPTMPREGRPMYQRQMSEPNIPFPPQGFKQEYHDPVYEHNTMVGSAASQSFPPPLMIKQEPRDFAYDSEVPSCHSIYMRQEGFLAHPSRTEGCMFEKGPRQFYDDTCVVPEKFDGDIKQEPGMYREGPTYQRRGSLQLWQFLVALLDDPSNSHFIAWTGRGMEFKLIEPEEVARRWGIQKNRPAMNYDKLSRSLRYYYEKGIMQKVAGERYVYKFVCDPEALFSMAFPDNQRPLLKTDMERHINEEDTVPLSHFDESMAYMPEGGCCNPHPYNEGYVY
CRX, sequence (O43186 whole entry): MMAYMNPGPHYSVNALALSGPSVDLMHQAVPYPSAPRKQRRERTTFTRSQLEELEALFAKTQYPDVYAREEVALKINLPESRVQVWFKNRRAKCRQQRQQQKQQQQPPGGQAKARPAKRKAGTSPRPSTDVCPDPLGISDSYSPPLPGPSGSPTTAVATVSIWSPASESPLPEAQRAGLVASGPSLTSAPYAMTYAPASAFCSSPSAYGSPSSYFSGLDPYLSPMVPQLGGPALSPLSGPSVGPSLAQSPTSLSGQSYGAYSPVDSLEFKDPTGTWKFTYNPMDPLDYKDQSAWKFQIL

**Q.** What does the source list for TAGCTG?
**A.** binding signal (FLI1): 1.29 fold enrichment (6-mer frequency, TF over GST control); binding signal (ELK1): 1.19 fold enrichment (6-mer frequency, TF over GST control); binding signal (GABPA): 1.21 fold enrichment (6-mer frequency, TF over GST control); binding signal (ERG): 1.11 fold enrichment (6-mer frequency, TF over GST control); binding signal (ELF1): 1.24 fold enrichment (6-mer frequency, TF over GST control); binding signal (EHF): 1.31 fold enrichment (6-mer frequency, TF over GST control); binding signal (SPI1): 1.22 fold enrichment (6-mer frequency, TF over GST control); binding signal (SPIB): 1.3 fold enrichment (6-mer frequency, TF over GST control); binding signal (FEV): 1.16 fold enrichment (6-mer frequency, TF over GST control); binding signal (ETV5): 1.06 fold enrichment (6-mer frequency, TF over GST control); binding signal (HSF1): 1.23 fold enrichment (6-mer frequency, TF over GST control); binding signal (SPIC): 1.09 fold enrichment (6-mer frequency, TF over GST control); binding signal (ELF4): 1.2 fold enrichment (6-mer frequency, TF over GST control); binding signal (ELK4): 1.23 fold enrichment (6-mer frequency, TF over GST control); binding signal (ETV2): 1.15 fold enrichment (6-mer frequency, TF over GST control); binding signal (ELF3): 1.17 fold enrichment (6-mer frequency, TF over GST control); binding signal (CRX): 1.38 fold enrichment (6-mer frequency, TF over GST control); binding signal (ETV1): 1.12 fold enrichment (6-mer frequency, TF over GST control)

Reference: paper PMC7862700, “An all-to-all approach to the identification of sequence-specific readers for epigenetic DNA modifications on cytosine”
